40 compounds from PubChem BioAssay (NCI) can be followed below.

The panel holds about 83,000 compounds, 20% with a hit somewhere; the sample as a whole holds those more often.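 The test compound was applied at a single concentration to cells in 96-well plates for 48 hours, and percent growth was recorded.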 A number with no mark means an inactive call. The source made the active and inactive calls. Rule for the calls: active = growth percent below 10; inactive = the rest.

One experiment relates to IGROV1 ovarian. Description: NCI-60 one-dose screen, 48 h (100 = growth as untreated, 0 = no growth, -100 = all killed). To be noted: 10 µM unless noted.
Take `O=C(Nc1ccc(-n2cc(-c3ccncc3)c(-c3ccc(Cl)c(O)c3)n2)cc1)c1cc(C(F)(F)F)cc(C(F)(F)F)c1`: the growth is 70.5%.

Take `COc1ccc(C2CC(=O)c3c(O)cc(OC4OC(COC5OC(C)C(O)C(O)C5O)C(O)C(O)C4O)cc3O2)cc1O` (stereo not given): the growth is 37.7%.

In the case of `O=C(NCCNCCO)c1cc([N+](=O)[O-])cc([N+](=O)[O-])c1O`, the growth was 107%.

Regarding `O=Nc1ccc(O)c2ccccc12`, the growth is 2.08% (active).

Regarding `CC(=O)N1CCN(CCNC(=O)n2cc(-c3ccncc3)c(-c3ccc(O)c(Cl)c3)n2)CC1`, the growth was 127%.

On to `NC(=O)c1c(Nc2ccccc2)nn2cc(-c3nc4ccccc4s3)c(N)nc12`, for which the growth is 93.3%.

As for `CC(O)CN(CCO)CCN(CCO)CC(C)O` (stereo not given), the growth is 115%.

With `COC(=O)c1ccc2[nH]c(O)c(C(=Nc3ccc(N(C)C(=O)CN4CCN(C)CC4)cc3)c3ccc(OC)cc3)c2c1`, the growth was 6.44% (active).

Consider `c1ccc(C(=NNc2nc3ccccc3o2)c2ccccn2)nc1`, for which the growth was 16.3%.

In the case of `COC(=O)C(Cc1cnc[nH]1)N1CC(=O)N2[C@@H](c3ccccc3)SC[C@H]2C1=O` (stereo not given in full), the growth was 116%.

Consider `COC(=O)c1ccc2[nH]c(O)c(C(=Nc3ccc(N(C)C(=O)CN4CCN(C)CC4)cc3)c3ccc4c(c3)OCO4)c2c1`, for which the growth is 4.12% (active).

In the case of `Cc1ccc(NCc2cn(-c3ccc(C(=O)O)cc3)nc2-c2ccc(C(=O)O)cc2)cc1`, the growth is 107%.

For the compound `O=C(c1ccccc1)c1ccccc1-c1ccccc1`, the growth is 41.7%.

With `CCCCCCC(C(=O)OCC)(C(=O)OCC)C1CCCCCC1`, the growth was 102%.

In the case of `COC(=O)c1ccc2[nH]c(O)c(C(=Nc3ccc(N(C)C(=O)CN4CCN(C)CC4)cc3)c3ccc([N+](=O)[O-])cc3)c2c1`, the growth is 19.1%.

As for `O=C1OC(c2ccc(-c3ccccc3)cc2)=C/C1=C/c1c2ccccc2cc2ccccc12`, the growth was 101%.

As to `O=C(O)c1ccc(-c2nn(-c3ccc(C(=O)O)cc3)cc2CNc2ccc(Br)cc2)cc1`, the growth was 115%.

In the case of `O=C(N/N=C\c1ccc(-c2ccc(Br)cc2)o1)c1cc2oc(-c3cccc(C(F)(F)F)c3)cc2[nH]1`, the growth is 130%.

In the case of `COC(=O)c1ccc2[nH]c(O)c(C(=Nc3ccc(N(C)C(=O)CN4CCN(C)CC4)cc3)c3ccc(N)cc3)c2c1`, the growth is 46.6%.

With `COC(=O)c1ccc(C(=Nc2ccc(N(C)C(=O)CN3CCN(C)CC3)cc2)c2c(O)[nH]c3ccc(C(=O)OC)cc23)cc1`, the growth is 5.1% (active).

For `Cc1ccc(C(C)C)c(OCc2ccc(C(=O)N/N=C/c3cccc(O)c3O)cc2)c1`, the growth is 40.8%.

For `O=C1Nc2c(c(=O)n(-c3ccccc3)c3ccccc23)C(c2ccc(Cl)cc2)N1` (stereo not given), the growth is 84%.

In the case of `O=c1c2c(c3ccccc3n1-c1ccccc1)NC(=S)NC2c1ccccc1` (stereo not given), the growth is 102%.

On to `COC(=O)c1ccc2[nH]c(O)c(C(=Nc3ccc(N(C)C(=O)CN4CCN(C)CC4)cc3)c3ccc(CCO)cc3)c2c1`, for which the growth is 16.5%.

For the compound `CCCCn1c(Cc2ccc(OC)cc2)nc2cc(OC)c(OC)cc2c1=O`, the growth was 81.3%.

Regarding `Cc1[nH]n(C(=S)Nc2nc3cc(Cl)c(F)cc3s2)c(=O)c1N=Nc1ccc(F)c(Cl)c1`, the growth was 88.4%.

As for `Clc1ccc(N/N=C(\c2ccccc2)c2ccccn2)nc1`, the growth is 12.7%.

For `c1ccc(Nc2ncc3c(n2)-c2cccn2CC3)cc1`, the growth is 54.5%.

On to `C=CCC(CCC(CC=C)C(=O)OCC)C(=O)OCC` (stereo not given), for which the growth was 102%.

Take `O=[N+]([O-])c1ccc(-c2ncc(-c3ccc(O)cc3O)[nH]2)cc1`: the growth was 97.6%.

For `CC(=O)OC1/C=C\CC/C=C\C1` (stereo not given), the growth was 110%.

On to `CCN(CC)CCCNc1c2ccc(Cl)cc2nc2ccc(OC)cc12`, for which the growth is 6.62% (active).

As for `COc1cc(-c2nn(-c3ccc(NC(=O)Nc4cc(C(F)(F)F)cc(C(F)(F)F)c4)cc3)cc2-c2ccncc2)ccc1Cl`, the growth is 8.43% (active).

Take `CC(=O)Nc1nc(C)c(C(=O)NN)s1`: the growth was 95%.

With `CC/C(=N\Nc1nc2ccccc2n1C)c1ccccn1`, the growth is 13.6%.

As for `CC(=O)OCC1O[C@@H](OC(C)=O)[C@@H](NC(=O)NS(=O)(=O)c2ccccc2)C(OC(C)=O)[C@@H]1OC(C)=O` (stereo not given in full), the growth is 108%.

In the case of `Cc1nc2c(nnn2-c2ccccc2)c2nc(-c3ccccc3)oc(=O)c12`, the growth is 111%.

Take `CCc1ccc(C(=Nc2ccc(N(C)C(=O)CN3CCN(C)CC3)cc2)c2c(O)[nH]c3ccc(C(=O)OC)cc23)cc1`: the growth is -65.4% (active).

For `C=C[C@]1(C)C=C2C(=O)[C@@]3(O)OC[C@@]4(CCCC(C)(C)C43O)C2(O)C(O)C1` (stereo not given in full), the growth was 107%.

Take `CCOC(=O)c1c2c(cn1Cc1ccccc1)-c1oncc1CC2`: the growth was 101%.

The next experiment concerns OVCAR-3 ovarian. The experiment is described as above. To be noted: 10 µM unless noted.
For `O=C(Nc1ccc(-n2cc(-c3ccncc3)c(-c3ccc(Cl)c(O)c3)n2)cc1)c1cc(C(F)(F)F)cc(C(F)(F)F)c1`, the growth is 53.2%.

Consider `COc1ccc(C2CC(=O)c3c(O)cc(OC4OC(COC5OC(C)C(O)C(O)C5O)C(O)C(O)C4O)cc3O2)cc1O` (stereo not given), for which the growth was 131%.

For the compound `O=C(NCCNCCO)c1cc([N+](=O)[O-])cc([N+](=O)[O-])c1O`, the growth was 110%.

With `O=Nc1ccc(O)c2ccccc12`, the growth is -6.85% (active).

In the case of `CC(=O)N1CCN(CCNC(=O)n2cc(-c3ccncc3)c(-c3ccc(O)c(Cl)c3)n2)CC1`, the growth was 112%.

Take `NC(=O)c1c(Nc2ccccc2)nn2cc(-c3nc4ccccc4s3)c(N)nc12`: the growth was 107%.

Regarding `CC(O)CN(CCO)CCN(CCO)CC(C)O` (stereo not given), the growth is 112%.

Turning to `COC(=O)c1ccc2[nH]c(O)c(C(=Nc3ccc(N(C)C(=O)CN4CCN(C)CC4)cc3)c3ccc(OC)cc3)c2c1`, the growth is 30.4%.

Consider `c1ccc(C(=NNc2nc3ccccc3o2)c2ccccn2)nc1`, for which the growth was 16.5%.

On to `COC(=O)C(Cc1cnc[nH]1)N1CC(=O)N2[C@@H](c3ccccc3)SC[C@H]2C1=O` (stereo not given in full), for which the growth is 111%.

On to `COC(=O)c1ccc2[nH]c(O)c(C(=Nc3ccc(N(C)C(=O)CN4CCN(C)CC4)cc3)c3ccc4c(c3)OCO4)c2c1`, for which the growth was 10.9%.

On to `Cc1ccc(NCc2cn(-c3ccc(C(=O)O)cc3)nc2-c2ccc(C(=O)O)cc2)cc1`, for which the growth was 101%.

On to `O=C(c1ccccc1)c1ccccc1-c1ccccc1`, for which the growth is 13.3%.

As to `CCCCCCC(C(=O)OCC)(C(=O)OCC)C1CCCCCC1`, the growth was 117%.

For `COC(=O)c1ccc2[nH]c(O)c(C(=Nc3ccc(N(C)C(=O)CN4CCN(C)CC4)cc3)c3ccc([N+](=O)[O-])cc3)c2c1`, the growth was 53.6%.

Turning to `O=C1OC(c2ccc(-c3ccccc3)cc2)=C/C1=C/c1c2ccccc2cc2ccccc12`, the growth is 97.9%.

`O=C(O)c1ccc(-c2nn(-c3ccc(C(=O)O)cc3)cc2CNc2ccc(Br)cc2)cc1`: the growth was 104%.

For the compound `O=C(N/N=C\c1ccc(-c2ccc(Br)cc2)o1)c1cc2oc(-c3cccc(C(F)(F)F)c3)cc2[nH]1`, the growth was 101%.

In the case of `COC(=O)c1ccc2[nH]c(O)c(C(=Nc3ccc(N(C)C(=O)CN4CCN(C)CC4)cc3)c3ccc(N)cc3)c2c1`, the growth is 96.2%.

In the case of `COC(=O)c1ccc(C(=Nc2ccc(N(C)C(=O)CN3CCN(C)CC3)cc2)c2c(O)[nH]c3ccc(C(=O)OC)cc23)cc1`, the growth is 28.3%.

Take `Cc1ccc(C(C)C)c(OCc2ccc(C(=O)N/N=C/c3cccc(O)c3O)cc2)c1`: the growth is 20.4%.

As to `O=C1Nc2c(c(=O)n(-c3ccccc3)c3ccccc23)C(c2ccc(Cl)cc2)N1` (stereo not given), the growth is 106%.

With `O=c1c2c(c3ccccc3n1-c1ccccc1)NC(=S)NC2c1ccccc1` (stereo not given), the growth was 105%.

Regarding `COC(=O)c1ccc2[nH]c(O)c(C(=Nc3ccc(N(C)C(=O)CN4CCN(C)CC4)cc3)c3ccc(CCO)cc3)c2c1`, the growth was 52.5%.

For `CCCCn1c(Cc2ccc(OC)cc2)nc2cc(OC)c(OC)cc2c1=O`, the growth is 86.3%.

With `Cc1[nH]n(C(=S)Nc2nc3cc(Cl)c(F)cc3s2)c(=O)c1N=Nc1ccc(F)c(Cl)c1`, the growth is 98.2%.

Consider `Clc1ccc(N/N=C(\c2ccccc2)c2ccccn2)nc1`, for which the growth is 12.3%.

As for `c1ccc(Nc2ncc3c(n2)-c2cccn2CC3)cc1`, the growth is 82.7%.

For `C=CCC(CCC(CC=C)C(=O)OCC)C(=O)OCC` (stereo not given), the growth was 115%.

For `O=[N+]([O-])c1ccc(-c2ncc(-c3ccc(O)cc3O)[nH]2)cc1`, the growth is 105%.

Turning to `CC(=O)OC1/C=C\CC/C=C\C1` (stereo not given), the growth was 115%.

On to `CCN(CC)CCCNc1c2ccc(Cl)cc2nc2ccc(OC)cc12`, for which the growth was -11.5% (active).

As to `COc1cc(-c2nn(-c3ccc(NC(=O)Nc4cc(C(F)(F)F)cc(C(F)(F)F)c4)cc3)cc2-c2ccncc2)ccc1Cl`, the growth is -20.9% (active).

`CC(=O)Nc1nc(C)c(C(=O)NN)s1`: the growth is 104%.

In the case of `CC/C(=N\Nc1nc2ccccc2n1C)c1ccccn1`, the growth is 25.8%.

For the compound `CC(=O)OCC1O[C@@H](OC(C)=O)[C@@H](NC(=O)NS(=O)(=O)c2ccccc2)C(OC(C)=O)[C@@H]1OC(C)=O` (stereo not given in full), the growth was 110%.

`Cc1nc2c(nnn2-c2ccccc2)c2nc(-c3ccccc3)oc(=O)c12`: the growth was 117%.

With `CCc1ccc(C(=Nc2ccc(N(C)C(=O)CN3CCN(C)CC3)cc2)c2c(O)[nH]c3ccc(C(=O)OC)cc23)cc1`, the growth was -69.9% (active).

In the case of `C=C[C@]1(C)C=C2C(=O)[C@@]3(O)OC[C@@]4(CCCC(C)(C)C43O)C2(O)C(O)C1` (stereo not given in full), the growth is 16.3%.

`CCOC(=O)c1c2c(cn1Cc1ccccc1)-c1oncc1CC2`: the growth was 103%.
